Usually Inhibition stands for the drop in the measured response relative to a control, in per cent. Read a high Inhibition as strong suppression.

Several values for one entry are separate records, joined by “and”; a condition that tells them apart may be missing. Identical values can stand only once.

In this assay the test system is Plasmodium falciparum. In words: GSK_TCMDC: Inhibition of Plasmodium falciparum 3D7 in whole red blood cells, using parasite LDH activity as an index of growth. Test compounds present at 2uM. Format: functional.
Take `COCCSc1ccc(CC(C)NCC(O)c2cccc(Cl)c2)cc1.Cl` (stereo not given): the Inhibition is 97%.

Regarding `CNCCCCCCOc1ccc(CC(C)NCC(O)c2cccc(C(F)(F)F)c2)cc1.Cl` (stereo not given), the Inhibition is on record as 100%.

In turn, `O=C(C=Cc1ccc(-c2ccccc2)cc1)NC1CCC(CN2CCC(c3c[nH]c4ccccc34)CC2)CC1` (stereo not given) came in with an Inhibition of 100%.

Compound `COCC(=O)N(Cc1ccccc1-c1cccc(CNCCc2ccccc2)c1)C1CCN(Cc2ccccc2)CC1.O=C(O)C(F)(F)F` showed an Inhibition of 93%.

On to `CC[C@H]1CN2CC[C@H]1C[C@H]2[C@H](O)c1cc(-c2ccc(F)cc2)nc2ccc(OC)cc12.Cl`, for which the Inhibition turned out to be 99%.

`O=C1NCN(c2ccc(O)cc2)C12CCN(CCCC(c1ccc(F)cc1)c1ccc(F)cc1)CC2` yielded an Inhibition of 94%.

`O=C(Nc1ccc(Oc2ccccc2)cc1)N1CCC(CN2CCC(c3c[nH]c4ccccc34)CC2)CC1` came in with an Inhibition of 100%.

`CC[C@H]1CN2CC[C@H]1C[C@H]2[C@H](O)c1cc(-c2ccc(OC(F)(F)F)cc2)nc2ccc(OC)cc12.Cl` gave an Inhibition of 98%.

As for `CN(c1cc(NC(=O)c2ccc(F)cc2)ccn1)C1CCN(Cc2ccc(C#N)cc2)CC1.O=C(O)C(F)(F)F`, the Inhibition amounted to 87%.

The compound `CC[C@H]1CN2CC[C@H]1C[C@H]2[C@H](O)c1cc(N2CCC3CCCCC3C2)nc2ccc(OC)cc12` (stereo not given in full) showed an Inhibition of 100%.

In turn, `CC[C@H]1CN2CC[C@@H]1C[C@H]2[C@H](O)c1ccnc2ccc(Cl)cc12.Cl` returned an Inhibition of 100%.

In the case of `CN(c1cc(NC(=O)c2ccccc2)ccn1)C1CCN(Cc2cccc(F)c2)CC1.O=C(O)C(F)(F)F`, the Inhibition amounted to 92%.

As for `O=C(c1cc(C(=O)NCc2ccc(Cl)cc2)c(=O)n(Cc2ccc(Cl)cc2)c1)c1cc(F)ccc1O`, the Inhibition is recorded as 93%.

With `CCCCCCCc1cc(=O)c2ccccc2[nH]1`, the Inhibition was determined as 96%.

Turning to `O=C(C=C1c2ccccc2-c2ccccc21)NC1CCC(CN2CCC(c3c[nH]c4ccccc34)CC2)CC1` (stereo not given), the Inhibition is 99% and 100%.

On to `Br.CC[C@H]1CN2CCc3cc(OC)c(OC)cc3[C@@H]2C[C@@H]1C[C@H]1NCCc2c1cc(OC)c(O)c2I`, for which the Inhibition was determined as 100%.

As to `OC(CNC1CCCCC1)c1ccc(Cl)c(Cl)c1` (stereo not given), the Inhibition stood at 99%.

On to `O=C(/C=C/c1cccc2ccccc12)NC1CCC(CN2CCC(c3c[nH]c4ccccc34)CC2)CC1` (stereo not given), for which the Inhibition amounted to 100%.

`O=C(/C=C/c1ccc([N+](=O)[O-])cc1)NC1CCC(CN2CCC(c3c[nH]c4ccccc34)CC2)CC1` (stereo not given): the Inhibition worked out at 100%.

In the case of `C#CCN1CCC2=C(C1)c1c(O)cc(C(C)CCCc3ccc(F)cc3)cc1OC2(C)C` (stereo not given), the Inhibition is 98%.

As to `CCCCc1ccc2[nH]cc(C3=CCN(C)CC3)c2c1Br`, the Inhibition is on record as 94%.

`COc1cc(C=CC(=O)N2CCC(CN3CCC(c4c[nH]c5ccccc45)CC3)CC2)ccc1O` had an Inhibition of 82%.

`CCCCCCCCNCC(O)c1ccc(Cl)c(Cl)c1.Cl` (stereo not given) had an Inhibition of 99%.

Turning to `O=C(CCC(=O)c1ccc2c3c(cccc13)CC2)NC1CCC(CN2CCC(c3c[nH]c4ccccc34)CC2)CC1` (stereo not given), the Inhibition stood at 96%.

Consider `CC(C)CCNC(=O)c1cc(C(=O)c2cc(F)ccc2O)cn(CCC(C)C)c1=O`, for which the Inhibition is on record as 100%.

In the case of `CC(=O)C1(c2ccccc2)CCN(CCC2(c3ccc(Cl)c(Cl)c3)CN(C(=O)CC(C)C)CCO2)CC1` (stereo not given), the Inhibition turned out to be 92%.

For the compound `O=C(C=Cc1ccccc1Br)NC1CCC(CN2CCC(c3c[nH]c4ccccc34)CC2)CC1` (stereo not given), the Inhibition stood at 100%.

Take `CCCc1c(C(=O)NC2CCC(CN3CCC(c4c[nH]c5ccccc45)CC3)CC2)cnn1-c1ccc(Cl)cc1` (stereo not given): the Inhibition is listed as 90%.

`O=C(CCCCCc1ccccc1)NC1CCC(CN2CCC(c3c[nH]c4ccccc34)CC2)CC1` (stereo not given) had an Inhibition of 86%.

On to `CC[C@H]1CN2CCc3cc(OC)c(OC)cc3[C@@H]2C[C@@H]1C[C@H]1NCCc2c1cc(OC)c(OC)c2Br`, for which the Inhibition is recorded as 99%.

On to `COc1cccc(C2(C)CCN(CCCCNC(=O)c3ccc(NC(=O)c4ccc(Cl)cc4)cc3)CC2)c1.Cl`, for which the Inhibition worked out at 97%.

For the compound `CC[C@H]1CN2CC[C@@H]1C[C@H]2[C@H](O)c1cc(N2CCC(C(N)=O)CC2)nc2ccc(OC)cc12`, the Inhibition worked out at 99%.

Turning to `Cc1ccc(CC(C)NCC(O)c2cccc(C#N)c2)cc1` (stereo not given), the Inhibition was 94%.

In turn, `CC[C@H]1CN2CC[C@H]1C[C@@H]2[C@H](O)c1ccnc2ccc(O)cc12` had an Inhibition of 94%.

Take `CN(C)c1cccc(NC(=O)N[C@H]2N=C(c3ccccc3)c3ccccc3N(CC(=O)N3CCCC3)C2=O)c1`: the Inhibition came to 98%.

Values taken from ChEMBL document CHEMBL1157539, “Thousands of chemical starting points for antimalarial lead identification” (Nature, 2010).
